Only a selection was taken, and hits are over-represented in it overall.
NOMO-1 viab – NOMO-1 AML cell viability reduction, primary screen, STK33 inhibitor project, CellTiter-Glo luminescence | NOMO-1 AML viability, 72 h | inhibition, % (no concentration beside the values) | 7.5% of 37,000 active; in the data active = inhibition above about 80%; inconclusive = no clear call, values can overlap the other calls
STK33 inh – STK33 kinase inhibitors, primary screen, biochemical, luminescence, ADP-Glo, MBP substrate | inhibition, % at 12.5 µM | AID 2322, 2010 | Serine/threonine-protein kinase 33 (Homo sapiens), Q9BYT3 | 0.44% of 27,000 active; in the data active = inhibition above about 20%; inconclusive = no clear call, values can overlap the other calls
Target sequence (Q9BYT3 whole entry, looked up): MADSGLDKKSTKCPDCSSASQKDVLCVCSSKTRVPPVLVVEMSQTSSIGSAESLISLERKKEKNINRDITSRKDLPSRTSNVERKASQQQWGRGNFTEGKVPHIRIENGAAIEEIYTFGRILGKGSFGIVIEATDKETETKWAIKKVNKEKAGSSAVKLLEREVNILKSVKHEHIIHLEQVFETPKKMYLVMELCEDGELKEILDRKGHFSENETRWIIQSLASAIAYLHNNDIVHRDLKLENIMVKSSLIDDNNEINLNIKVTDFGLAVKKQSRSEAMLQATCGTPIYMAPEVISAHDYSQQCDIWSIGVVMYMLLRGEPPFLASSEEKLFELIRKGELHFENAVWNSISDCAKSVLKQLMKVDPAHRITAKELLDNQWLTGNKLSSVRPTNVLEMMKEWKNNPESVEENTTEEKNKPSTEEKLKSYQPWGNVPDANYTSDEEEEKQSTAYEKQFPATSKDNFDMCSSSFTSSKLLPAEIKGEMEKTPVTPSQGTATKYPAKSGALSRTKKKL
p53 PUMA act – mutant p53 pathway re-activators, primary screen, cell-based, SW480, luciferase, single point, HTS; SW480 PUMA-promoter luciferase, p53 mutant reactivation; activation, % at 9.98 µM; 1.5% of 28,000 active; AID 624151, 2012; in the data active = activation above about 52%; inconclusive = no clear call, values can overlap the other calls
MITF inh – inhibitors of MITF, primary screen, MITF inhibitor project, cell-based, luminescence; TRPM1 promoter luciferase, 24 h; inhibition, % (no concentration beside the values); 0.28% of 37,000 active; in the data active = inhibition above about 85%; inconclusive = no clear call, values can overlap the other calls; inactive = below about 68%;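 also: human melanocyte line stably carrying TRPM1 promoter luciferase reporter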
Each line names hits and unclear results; the compound was inactive in the other large screens.

Cc1ccc(S(=O)(=O)Nc2ccc3c(c2)CC(=O)N([C@H](C)CO)C[C@H](C)[C@H](CN(C)Cc2ccc(-c4ccccc4)cc2)O3)cc1	NOMO-1 viab 83.9 (no result: p53 PUMA act)
Cc1cccc(NC(=O)c2ccccc2NC(=O)COc2cccc([N+](=O)[O-])c2)c1C	NOMO-1 viab 105
CSC(=NCc1sccc1COc1ccc(Cl)cc1)NC#N	none (no result: NOMO-1 viab, STK33 inh, MITF inh)
COCCOC(=O)N1C(=O)[C@@]2(c3cc(C#CC4=CCCCC4)ccc31)[C@H](c1ccccc1OCCO)N1[C@H](c3ccccc3)[C@H](c3ccccc3)OC(=O)[C@H]1[C@@H]2C(N)=O	none (no result: NOMO-1 viab, p53 PUMA act, MITF inh)
C[C@H]1CN([C@@H](C)CO)C(=O)c2cc(NS(=O)(=O)c3ccccc3)ccc2O[C@H]1CN(C)Cc1ccc(C(=O)Nc2ccccc2N)cc1	NOMO-1 viab inconclusive (no result: STK33 inh, p53 PUMA act)
COc1ccc(CCNC(=O)C(=O)c2c(-c3ccccc3)[nH]c3ccccc23)cc1OC	none
C[C@@H]1CN([C@H](C)CO)C(=O)c2cccc(NC(=O)Nc3ccc(C(F)(F)F)cc3)c2O[C@H]1CN(C)C(=O)NC1CCCCC1	none (no result: STK33 inh)
C[C@@H]1CN([C@H](C)CO)C(=O)c2cccc(NS(=O)(=O)c3ccccc3)c2O[C@@H]1CN(C)Cc1ccc(C(=O)Nc2ccccc2N)cc1	NOMO-1 viab 128 (no result: STK33 inh, p53 PUMA act)
C=CCN1C(=O)/C(=C2\SC(N3CCCCC3)=NC2=O)c2ccccc21	p53 PUMA act 68.1 (no result: NOMO-1 viab, STK33 inh, MITF inh)
Nc1cc(C(F)(F)F)ccc1Oc1ccc(C2CCCCC2)cc1	NOMO-1 viab 113 (no result: STK33 inh, p53 PUMA act)
O=C(COc1ccccc1[N+](=O)[O-])Nc1ccc(Br)cc1C(=O)O	none
O=C(Oc1cccc2ccccc12)c1ccccc1	none (no result: STK33 inh, p53 PUMA act)
C[C@H](CO)N1C[C@H](C)[C@H](CN(C)Cc2ccc(C(=O)O)cc2)Oc2ccc(NS(=O)(=O)c3ccc(F)cc3)cc2CC1=O	none (no result: p53 PUMA act)
C[C@H](CO)N1C[C@H](C)[C@H](CN(C)Cc2ccc3c(c2)OCO3)Oc2ccc(NC(=O)Nc3ccc(C(F)(F)F)cc3)cc2C1=O	NOMO-1 viab 99.2 (no result: p53 PUMA act)
Cc1noc(C)c1S(=O)(=O)Nc1ccc2c(c1)C(=O)N([C@H](C)CO)C[C@@H](C)[C@@H](CN(C)Cc1ccc(C(=O)Nc3ccccc3N)cc1)O2	NOMO-1 viab 108 (no result: STK33 inh, p53 PUMA act)
C[C@@H]1CCCCO[C@@H](CN(C)C(=O)NC2CCCCC2)[C@@H](C)CN([C@H](C)CO)C(=O)c2cc(NC(=O)Nc3ccc(C(F)(F)F)cc3)ccc2O1	NOMO-1 viab 99 (no result: p53 PUMA act)
Cc1cc(=O)oc2cc(OC(C)C(=O)Nc3sc4c(c3C(N)=O)CCCC4)ccc12 (configuration not stated)	none
Cc1cc(C)c(NC(=O)CN(c2cccc(Br)c2)S(C)(=O)=O)c(C)c1	none
O=[N+]([O-])c1ccc2nc(CSc3ncnc4ccccc34)[nH]c2c1	none
O=C(COc1cc(Cl)c(Cl)cc1Cl)NCc1ccco1	p53 PUMA act 56
CC(=O)NCCOc1ccc(C2CCCCC2)cc1	none (no result: p53 PUMA act)
C[C@H]1CN([C@@H](C)CO)C(=O)c2cccc(NC(=O)Nc3cccc4ccccc34)c2O[C@@H]1CN(C)C(=O)Nc1ccc(F)cc1	none (no result: STK33 inh)
COc1ccc(NC(=O)Nc2ccc3c(c2)CC(=O)N([C@@H](C)CO)C[C@@H](C)[C@@H](CN(C)Cc2ccc(Oc4ccccc4)cc2)O3)cc1	none (no result: STK33 inh, p53 PUMA act)
COc1ccc(NC(=O)Nc2ccc3c(c2)CC(=O)N([C@H](C)CO)C[C@H](C)[C@H](CN(C)Cc2ccc(Oc4ccccc4)cc2)O3)cc1	NOMO-1 viab inconclusive
COc1cc(OC)c(C2=NOC(C(=O)NCC3CCCO3)C2)cc1Cl (configuration not stated)	none (no result: NOMO-1 viab, MITF inh)
O=C(N/N=C/c1ccc([N+](=O)[O-])o1)c1ccc(O)cc1	NOMO-1 viab 140.3 (no result: p53 PUMA act)
C[C@H]1CN([C@@H](C)CO)C(=O)Cc2cc(NS(=O)(=O)c3ccc(F)cc3)ccc2O[C@@H]1CN(C)Cc1ccc(C(F)(F)F)cc1	NOMO-1 viab 89.6 (no result: p53 PUMA act)
Cc1noc(C)c1S(=O)(=O)Nc1ccc2c(c1)C(=O)N([C@@H](C)CO)C[C@@H](C)[C@@H](CN(C)Cc1ccc(C(=O)Nc3ccccc3N)cc1)O2	NOMO-1 viab 108 (no result: STK33 inh, p53 PUMA act)
CCn1c(SCC(=O)Nc2ccc(Br)cc2)nnc1-c1ccccc1	none
CC(C)(C)c1ccc(OCC(N)=NC(=O)c2ccc(OC(F)(F)F)cc2)cc1	NOMO-1 viab 136 (no result: STK33 inh, p53 PUMA act)
COc1cc(S(=O)(=O)NC2CC(C)(C)NC(C)(C)C2)c(OC)cc1Br	none
c1ccc2[nH]c(-c3nc4ccccc4s3)nc2c1	NOMO-1 viab 127.0, MITF inh 86.2 (no result: STK33 inh, p53 PUMA act)
C[C@H]1CN([C@@H](C)CO)C(=O)c2cccc(NS(=O)(=O)c3ccccc3)c2O[C@H]1CN(C)Cc1ccc(C(=O)Nc2ccccc2N)cc1	NOMO-1 viab 120 (no result: STK33 inh, p53 PUMA act)
C[C@H](CO)N1C[C@H](C)[C@H](CN(C)Cc2ccc(Oc3ccccc3)cc2)Oc2ccc(NC(=O)CCC(F)(F)F)cc2C1=O	NOMO-1 viab 114 (no result: STK33 inh, p53 PUMA act)
Cc1cccc2c1N(C)C(=O)C2(O)CC(=O)c1ccco1 (configuration not stated)	NOMO-1 viab 84.4
CC(C)(C)c1ccc(C(=O)N2CCCC2)cc1	none (no result: p53 PUMA act)
COc1ccc(CNc2nc(-c3ccc(Cl)cc3)nn2C(=O)c2ccco2)cc1	p53 PUMA act 87
C[C@H]1CN([C@@H](C)CO)C(=O)Cc2cc(NC(=O)Nc3ccc(C(F)(F)F)cc3)ccc2O[C@H]1CN(C)Cc1ccc(-c2ccccc2)cc1	NOMO-1 viab 127.8 (no result: p53 PUMA act)
C[C@H](CO)N1C[C@H](C)[C@H](CN(C)Cc2ccc(Oc3ccccc3)cc2)Oc2ccc(NS(=O)(=O)c3ccc(F)cc3)cc2CC1=O	NOMO-1 viab 126 (no result: p53 PUMA act)
O=C(CN1CCCCC1)Nc1sc2c(c1C(=O)Nc1ccc(Cl)cc1)CCC2	none
COc1ccc(NC(=O)CN(c2ccccc2Cl)S(C)(=O)=O)c(OC)c1	none
O=C(CSc1nnc(-c2ccccc2)c(-c2ccccc2)n1)C1CC1	none
COc1ccc(S(=O)(=O)Nc2ccc3c(c2)C(=O)N([C@H](C)CO)C[C@@H](C)[C@@H](CN(C)Cc2ccc(C(F)(F)F)cc2)O3)cc1	NOMO-1 viab 108 (no result: STK33 inh, p53 PUMA act)
C[C@H](CO)N1C[C@H](C)[C@H](CN(C)Cc2ccc(Cl)c(Cl)c2)Oc2c(NS(=O)(=O)c3ccc(F)cc3)cccc2C1=O	NOMO-1 viab 91 (no result: STK33 inh, p53 PUMA act)
COc1ccc(NC(=O)CNC(=O)c2ccc(C(C)(C)C)cc2)cc1	none
O=C(CSc1ccc(F)cc1Cl)C12CC3CC(CC(C3)C1)C2	none (no result: STK33 inh, p53 PUMA act)
Cc1csc2c(SCC(O)C(F)(F)F)ncnc12 (configuration not stated)	p53 PUMA act 56.4 (no result: NOMO-1 viab, STK33 inh, MITF inh)
C[C@H]1CN([C@@H](C)CO)C(=O)c2cccc(NS(=O)(=O)c3ccccc3)c2O[C@@H]1CN(C)Cc1ccc(C(=O)Nc2ccccc2N)cc1	NOMO-1 viab inconclusive (no result: STK33 inh, p53 PUMA act)
